Shown are actives, neighbours in structure and some others; about 3.1% of the full set was active somewhere.
HSP90 inh: inhibitors of HSP90 luciferase refolding in rabbit reticulocyte lysate; 290,000 tested, 0.91% active; inhibition, % at 5.6 µM; luciferase refolding luminescence, 3 h;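 active = inhibition above the screen-wide mean plus 3 SD, computed separately per campaign, cut at about 16% in these data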;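 also: 0% = DMSO wells and 100% = 60 µM geldanamycin wells; inhibitors lower the luminescence because luciferase stays unfolded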
HSF1 activator: increases HSF-1 driven luciferase reporter signal | activation, % at 9 µM | 300,000 tested, 1.7% active | AID 504408 | NIH3T3-HGL HSF-1 luciferase reporter, MG132, 8 h; 100% = twice DMSO control signal;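 active = mean replicate activation of at least 50% with a set share of replicates each reaching 50%; inconclusive = only one of those two conditions met; inactive = mean below 50% and too few replicates reaching it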;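 also: 0% = median of the neutral control wells and 100% = twice that signal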
ARNT-TACC3 inh: disruptors of human ARNT/TACC3 interaction. AlphaScreen His-ARNT PAS-B/GST-TACC3 binding, luminescence; TACC3 fragment carries E629A point mutation. inhibition, % at 9.99 µM. 390,000 tested, 0.66% active;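 active = mean inhibition of replicates at least 50% and at least half of replicates each reaching 50%; inconclusive = half or more replicates reach 50% but mean below 50%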;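 also: 0% = complete ARNT plus TACC3 wells and 100% = ARNT alone without TACC3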
HSF1 inhib: HSF1 inhibition; activity change, negative = inhibition, % at 7.5 µM (by protocol); 300,000 tested, 0.77% active; NIH3T3-HGL HSE-luciferase, MG132-induced, luminescence 8 h; active compounds read low;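 active = more than half of replicate wells show activity change below -50%, luminescence cut by over half; inconclusive = some wells, but at most half, below -50%; inactive = no replicate well below -50%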;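 also: luciferase reports HSF-1 transcriptional activity via heat shock element; 0% = median of DMSO wells and -100% = zero luminescence signal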
HIF activator: HIF pathway transcriptional activation; U2OS HRE-luciferase reporter, luminescence; normalized: DMSO 0%, desferrioxamine 100%; activation, % at 7.5 µM (by protocol); 300,000 tested, 0.32% active;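 active = mean activation of at least 10% of the iron chelator positive control signal, with at least half of replicates also reaching 10%; inconclusive = mean and replicate majority disagree about reaching 10%; inactive = mean and most replicates under 10%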
* marks the source's active call; other numbers are inactive results; ? = inconclusive; / = no result given.

SMILES	HSP90 inh	HSF1 activator	ARNT-TACC3 inh	HSF1 inhib	HIF activator
C[C@@H](O)C#Cc1ccc([C@@H]2[C@H]3CN(C(=O)c4cccc(F)c4)CCCCN3[C@H]2CO)cc1	/	/	-7	/	/
Cc1cc(NC(=O)C2C3C(=O)N(Cc4ccc(Cl)cc4)C(C(=O)NC(C)(C)C)C34C=CC2(C)O4)no1 (stereo not drawn)	-2	-64	3	-55*	0
Cc1cc(NC(=O)CSc2cn(CCNC(=O)c3ccccc3)c3ccccc23)no1	7	-12	-1	0	0
O=c1c(-c2ccccc2)c1-c1ccccc1	20*	-3	/	13	1
O=C(CSc1nnc(-c2ccccc2)c(-c2ccccc2)n1)N1CCc2ccccc21	-1	130*	8	78	0
O=C(NC(=S)NNC(=O)c1ccc(Cl)cc1Cl)c1cccnc1	-2	-6	11	0	1
CC(C)CC#Cc1cnc2c(c1)C(=O)N([C@@H](C)CO)C[C@@H](C)[C@@H](CN(C)Cc1ccc3c(c1)OCO3)O2	/	/	4	/	/
C[C@@H]1CN([C@H](C)CO)C(=O)c2cc(NC(=O)Nc3ccc(F)cc3)ccc2O[C@@H](C)CCCCO[C@H]1CN(C)Cc1ccc(C(F)(F)F)cc1	/	/	16	/	/
CCN(c1ccccc1)S(=O)(=O)c1cc(NC(=O)Nc2ccccc2C#N)ccc1Cl	2	59*	-1	17	0
COCC#Cc1ccc2c(c1)O[C@H](CN(C)C(=O)NC(C)C)[C@@H](C)CN([C@H](C)CO)S2(=O)=O	/	/	1	/	/
Cc1cc(C)cc(OC(=O)CS(=O)c2ccc(C(F)(F)F)cc2[N+](=O)[O-])c1 (stereo not drawn)	-2	171*	-6	125	2
O=C(Nc1ccc(F)cc1)N1CCN(c2ccc3nnc(-c4ccc(F)cc4)n3n2)CC1	-1	-1	15	7	-1
COc1ccc(NC(=O)N(C)C[C@@H]2OCCCC[C@H](C)Oc3ccc(NC(=O)NC(C)C)cc3C(=O)N([C@H](C)CO)C[C@@H]2C)cc1	/	/	-8	/	/
COC(=O)Nc1sccc1C(=O)Nc1sccc1C(=O)OC	3	-66	-6	-65*	0
Cc1[nH]n(-c2ccccc2)c(=O)c1C(C[N+](=O)[O-])c1ccc(Cl)cc1 (stereo not drawn)	-3	133*	10	111	0
c1ccc(CCNc2nc(-c3ccccn3)nc3ccccc23)cc1	3	10	64*	-3	4
C[C@@H]1CN([C@@H](C)CO)C(=O)c2cc(-c3ccc(C#N)cc3)cnc2O[C@H]1CN(C)Cc1cncnc1	/	/	-4	/	/
Cc1ccccc1NS(=O)(=O)c1ccc2c(c1)NC(=O)CO2	4	61*	-3	8	0
COc1cc2[nH]c(=S)nc(NCCC(C)C)c2cc1OC	0	4	64*	1	0
Cc1ccc(NC(=O)CSc2nnc(CSc3nc(C)cc(C)n3)n2Cc2ccco2)c(C)c1	1	10	2	2	0
CC(=O)n1c2c(c3ccccc31)OC(N)=C(C#N)C2c1cccc(Cl)c1Cl (stereo not drawn)	2	74*	12	27	1
CC1CCN(CCCNC(=O)COc2cc(=O)n(C)c3ccccc23)CC1	-3	57*	-2	21	0
O=C1O[C@@H](c2ccccc2)[C@@H](c2ccccc2)N2[C@@H](c3ccc(OCCO)cc3)[C@]3(C(=O)Nc4ccc(C#CC5(O)CCCCCC5)cc43)[C@@H](C(=O)N3CCCCCCC3)[C@H]12	/	/	22	/	/
C[C@@H]1CN([C@@H](C)CO)C(=O)c2cc(NC(=O)Cc3ccccc3)ccc2O[C@@H](C)CCCCO[C@H]1CN(C)S(=O)(=O)c1ccccc1	/	/	2	/	/
Cc1ccc(NC(=O)CSc2ccc(-c3ccccn3)nn2)cc1	-1	1	30	4	4
SMILES	HSP90 inh	HSF1 activator	ARNT-TACC3 inh	HSF1 inhib	HIF activator
Cc1cccc(NC(=O)CCC(=O)N/N=C/c2ccc(O)cc2O)c1	-3	-5	60*	0	2
O=S(=O)(Nc1cccc2cccnc12)c1ccccc1	5	94*	21	73	1
COc1ccc(-c2csc(Nc3cccc(C)n3)n2)cc1C	-1	98*	3	42	6
C=CCNC(=S)Nc1sc2c(c1C(=O)OCC)CCN(C(=O)OCC)C2	9	61*	28	26	0
COc1ccc(Cn2c(C3CC3)nc3ccc(NC(=O)C4CC4)cc3c2=O)cc1	-2	70*	-16	49	6
C[C@@H]1CN([C@@H](C)CO)C(=O)c2cc(C3=CCCC3)cnc2O[C@H]1CN(C)Cc1cccc(F)c1	/	/	8	/	/
COc1ccc(C(=O)/C=C/c2ccc(N3CCCCC3)c([N+](=O)[O-])c2)c(OC)c1	0	68*	-21	50	1
O=C(Nc1ccccc1NC(=O)c1ccccc1F)c1ccccc1F	1	58*	-2	22	-2
CC(C)(C)c1ccc(-n2nc(C(N)=O)c(O)cc2=O)cc1	4	-9	/	4	0
O=C(CC1CC1)Nc1ccc2c(c1)[C@H]1C[C@@H](CC(=O)N3CCOCC3)O[C@@H](CO)[C@H]1O2	/	/	-2	/	/
O=S(=O)(c1ccc(N2CCCC2)nc1)N1CCCC1	5	-16	-2	-8	1
NC(=O)c1ccc(N=Nc2c(-c3ccccc3)[nH]n(-c3ccccc3)c2=O)cc1	1	-1	/	2	0
Nc1nnnn1CC(=O)N/N=C/c1ccccn1	-3	98*	20	48	0
COc1ccc(S(=O)(=O)N[C@H]2CC[C@@H](CCn3cc(C(C)C)nn3)O[C@H]2CO)cc1	/	/	4	/	/
Cc1ccc(C)c(NC(=O)CSc2nnc(CSc3nc(C)cc(C)n3)n2Cc2ccco2)c1	6	66*	3	15	0
CC(Oc1ccccc1)C(=O)Nc1nc(-c2ccccn2)cs1 (stereo not drawn)	/	/	68*	/	/
CO[C@H]1CN(C)C(=O)c2ccc(NC(=O)c3ccccc3)cc2OC[C@@H](C)N(C(=O)CN(C)C)C[C@@H]1C	/	/	-8	/	/
COc1ccccc1/C=C/C(=O)NCC(=O)N/N=C/c1ccccc1	2	9	/	-3	-1
O=c1oc(-c2ccccc2)nc2sc3c(c12)CCCC3	5	69*	-5	51	8
Oc1ccc(-c2csc(Nc3ncccn3)n2)cc1	4	60*	3	44	5
O=c1c(Cl)c(NCCCO)cnn1-c1nc2ccccc2[nH]1	4	63*	-1	54	7
COc1ccc(CC(=O)NNC(=O)c2ccccn2)cc1	0	-4	48*	2	0
Cc1cc(C)nc(N/N=C/C2=C(N3CCOCC3)C(=C\c3ccc(Cl)cc3)/CC2)n1	2	48	7	13	0
C[C@H](CO)N1C[C@H](C)[C@@H](CN(C)C(=O)c2ccccc2)Oc2ncc(C3=CCCCC3)cc2C1=O	/	/	-9	/	/
O=C1OC(Nc2cc(Br)cc3cccnc23)c2ccccc21 (stereo not drawn)	17*	7	31	8	0
SMILES	HSP90 inh	HSF1 activator	ARNT-TACC3 inh	HSF1 inhib	HIF activator
C=CCc1cccc(/C=N/NC(=O)CNc2ccccc2)c1O	3	-5	0	-13	0
COc1ccccc1NS(=O)(=O)c1cccc(C(=O)N/N=C/c2ccc(OCC(=O)O)cc2)c1	2	-1	-2	-4	0
CCCC(=O)Nc1cc(OC)c(OC)cc1C(=O)O	1	23	4	-2	2
C/C(=C\C(=O)Nc1cscc1C)C(=O)O	-2	74*	5	30	0
Oc1ccc(-c2cn3c(n2)SCC3)cc1	-3	-2	-7	-4	0
Cc1cc(SCc2ccc([N+](=O)[O-])cc2)nc(=O)[nH]1	-1	69*	-1	34	0
